The structures appear in SMILES notation. The campaign covered roughly 200,000 compounds. About 5,100 (2.5%) were called active.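 The calls were made as follows: active = activation above the screen-wide mean activation plus 3 SD (cut at about 130% in these data); inactive = the rest.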 The sample as a whole holds a higher share of actives than the screen did.

The experiment in a line: potentiators of IFN-gamma driven STAT1 reporter – cell-based, HTS, luciferase reporter, primary screen (AID 932).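 Also: raw ratio to IFN-gamma control signal so 100% means no change and 0% no light.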 The following applies: NIH 3T3 STAT1-luciferase reporter, luminescence, at 5.5 µM, hits give high values, 100% = IFN-gamma alone, no compound. A general note: Reporter assays use an easily measured gene product as a stand-in for the process of interest.
Take `CCOC(=O)c1oc2c(CN3CCN(CCO)CC3)c(O)c(CC)cc2c(=O)c1-c1nc2ccccc2s1`: the activation (% of control) was 104% (inactive). Turning to `CCOc1ccc(S(=O)(=O)Nc2ccncc2)c(C)c1C`, the activation (% of control) is 97% (inactive). Take `CCOC(=O)c1ccc2c(c1)nc(SCC(=O)NC(C)C)n2CC`: the activation (% of control) was 103% (inactive). As for `Cc1ccc(C)c(NC(=O)CCC(=O)NNC(=O)c2cccs2)c1`, the activation (% of control) was 101% (inactive). As to `C/C(=N\NC(=S)NC(C)C)c1ccc(C(C)(C)C)cc1`, the activation (% of control) is 94.3% (inactive). On to `Cc1ccn(-c2cccc(-n3ccc(C)n3)n2)n1`, for which the activation (% of control) was 135% (active).

As to `COc1ccc(-n2cc(CN(C)Cc3n[nH]c(=O)[nH]3)c(-c3cccc(F)c3)n2)cc1`, the activation (% of control) is 104% (inactive). Turning to `COCC(=O)N=Nc1c(O)[nH]c2ccccc12`, the activation (% of control) was 110% (inactive).

As for `Cc1ccc(C(=O)/C=C/Nc2ccc(S(=O)(=O)Nc3onc(C)c3C)cc2)cc1`, the activation (% of control) was 142% (active). For `Cc1ccc(-n2nc3cc(C)c(NC(=O)c4cccnc4)cc3n2)cc1` the value was 118% (inactive); for `CCn1ncc(CNC(=O)C2(C)CC2(Br)Br)c1C` (stereo not given), 90% (inactive).

Consider `CC1CCCN(c2ccc(C(=O)NCCc3ccccc3)cn2)C1` (stereo not given), for which the activation (% of control) is 147% (active). For `COc1ccc2oc(=O)c(C(=O)N3CCCc4ccccc43)cc2c1` the value was 97.1% (inactive). Regarding `Cc1ccccc1-c1nnn(CC(=O)c2ccc(S(=O)(=O)N3CCCC3)cc2)n1`, the activation (% of control) is 96.4% (inactive). As for `COc1cc(/C=C2/C(=O)ON=C2C)ccc1OCc1cccc(F)c1`, the activation (% of control) is 128% (inactive). On to `COCCOC(=O)c1c(C)oc2cc(Br)c(OCC(N)=O)cc12`, for which the activation (% of control) was 94.5% (inactive). In the case of `CCn1c(SCC(=O)N(C)C2CCS(=O)(=O)C2)nnc1-c1cccs1` (stereo not given), the activation (% of control) was 97.1% (inactive). In the case of `COC(=O)c1c(C)[nH]c(C(=O)/C=C/c2ccc(Cl)cc2)c1C`, the activation (% of control) was 98.9% (inactive).

Regarding `CCCCc1ccc(NC(=S)NCCCN2CCOCC2)cc1`, the activation (% of control) was 96.5% (inactive). With `CN(C(=O)COc1ncnc2c1cnn2-c1ccccc1)C1CCCCC1`, the activation (% of control) is 94.4% (inactive).

Take `C/C(CCC(=O)OC[C@H]1O[C@H](C#Cc2ccccc2)C=C[C@@H]1Oc1ccc(C)cc1)=N\OC[C@@H](O)[C@H]1O[C@@H]2OC(C)(C)O[C@@H]2[C@H]1O`: the activation (% of control) is 106% (inactive). The result for `CCn1ccnc1CN1CCCC(C(=O)c2ccc3c4c(cccc24)CC3)C1` (stereo not given) reads 89.5% (inactive); that for `Cc1ccc(N(CC(=O)Nc2cccc(N(C)S(C)(=O)=O)c2)S(C)(=O)=O)cc1`, 92.8% (inactive).

Turning to `CCOn1c(=O)c(=O)n(O)c2ccccc21`, the activation (% of control) is 95.6% (inactive). For `CCCN(C(=O)CSc1nnnn1C)c1c(N)n(Cc2ccccc2)c(=O)[nH]c1=O` the value was 101% (inactive); for `CN(C)C(=O)CSc1n[nH]c(-c2ccco2)n1`, 101% (inactive). As to `COc1ccc(-n2nc(C(=O)NCC(=O)Nc3cccc(C)n3)c3ccccc3c2=O)cc1`, the activation (% of control) is 99.9% (inactive). Consider `Cc1cc(NC(=O)c2cnn3cccnc23)n(-c2ccccc2)n1`, for which the activation (% of control) is 89.3% (inactive).

On to `CN(C)CCCN1C(=O)CSC1c1ccc([N+](=O)[O-])cc1` (stereo not given), for which the activation (% of control) was 95% (inactive). As for `COc1ccc(/C=N/NC(=O)Nc2ccc3nsnc3c2)c(OC)c1`, the activation (% of control) was 114% (inactive). Regarding `COc1ccc(C(=O)C2CCCN(C(=O)c3cc4nc(C)cc(C)n4n3)C2)cc1F` (stereo not given), the activation (% of control) was 95.3% (inactive). Turning to `O=C1CC(c2cccc(Cl)c2)CC(O)=C1C=Nc1ccccc1` (stereo not given), the activation (% of control) was 99.6% (inactive). As for `O=C(Nc1ccccc1)OCc1cc(-c2ccc(Cl)cc2)on1`, the activation (% of control) is 95.6% (inactive). For `N#C/C(=C1\CCCN1)c1nc(-c2ccccc2)cs1` the value was 105% (inactive); for `CCN1CCc2nc(NC(=O)c3cc(F)c(F)cc3Cl)sc2C1`, 111% (inactive).

With `COc1ccc(NC(=O)N2CCCC(c3nc(-c4ccc(F)cc4)no3)C2)cc1` (stereo not given), the activation (% of control) was 102% (inactive). In the case of `O=C(CSCc1ccc(Cl)cc1)N1CCCCC1`, the activation (% of control) is 121% (inactive). Consider `Nc1ccc(C(=O)NCc2ccccc2)cc1`, for which the activation (% of control) is 100% (inactive). For `CCCCOC(=O)c1[nH]c(C)c(C(=O)OC)c1C` the value was 134% (active). The result for `Cc1ccc(C(=O)NC2CCN(C(=O)N3CCOCC3)CC2)cc1` reads 98.8% (inactive). Take `Cc1ccc(S(=O)(=O)N2CCOCC2)cc1C(=O)OC1CCCCC1=O` (stereo not given): the activation (% of control) was 97% (inactive). The result for `CCN1CCC2(CC1)N=C(c1ccc(F)cc1)C(=S)N2C(=O)c1ccc(C)cc1` reads 111% (inactive); that for `COc1ccc(OC)c2[nH]c(=O)c(CCNC(=O)C(=O)c3c[nH]c4ccccc34)cc12`, 95.3% (inactive). For `CCN(CC)C(=O)C(=O)Nc1cccc(Br)c1` the value was 129% (active); for `COc1ccc(-c2cn3cccnc3n2)cc1`, 118% (inactive). On to `CCOc1cccc(C(=O)Nc2cccnc2)c1`, for which the activation (% of control) was 101% (inactive). Regarding `CCOC(=O)CCNC(=O)N1CCCC(C(=O)c2ccccc2SC)C1` (stereo not given), the activation (% of control) is 92.5% (inactive). In the case of `COc1ccc(-c2nnc3ccc(SCc4ccccc4)nn23)cc1`, the activation (% of control) was 96.5% (inactive). As to `O=C(Nc1nc(-c2ccc(-c3ccccc3)cc2)cs1)c1cnccn1`, the activation (% of control) was 113% (inactive).

Regarding `Cc1cccc(N=C2NN=C(c3c[nH]c4ccccc34)CS2)c1`, the activation (% of control) is 106% (inactive). The result for `O=C(OCc1ccc([N+](=O)[O-])cc1)c1ccccn1` reads 95.9% (inactive); that for `Nc1nc(SCC(=O)NCCN2CCOCC2)nc2sc3c(c12)CCC3`, 99.3% (inactive). With `COc1ccc(C)cc1NC(=O)CSc1nnc(CC(=O)Nc2ccccc2F)n1C`, the activation (% of control) is 92.1% (inactive).

Consider `Cc1c(/C=N/N2C(=O)C3C4C=CC(C4)C3C2=O)c2ccccc2n1C` (stereo not given), for which the activation (% of control) is 90.4% (inactive). Regarding `Cc1cc(C)nc(N/N=C/c2c(C)oc3ccccc23)n1`, the activation (% of control) was 98.5% (inactive). Regarding `Cc1ccc(/C=N/NC(=O)Cn2ccc(C(F)(F)F)n2)o1`, the activation (% of control) is 94.7% (inactive). Take `Cc1ccc(C(=O)CSc2nc3ccccc3c(=O)n2N)o1`: the activation (% of control) was 140% (active). Turning to `O=C(N/N=C/c1ccc2c(c1)OCO2)C(=O)N1CCCC1`, the activation (% of control) was 132% (active). Consider `CC(=O)Nc1ccc(/C(C)=N/NC(=O)CN(c2ccccc2Br)S(C)(=O)=O)cc1`, for which the activation (% of control) is 97.6% (inactive). `O=C1N=C(N2CCOCC2)S/C1=C\C=C/c1ccccc1`: the activation (% of control) is 141% (active).

Regarding `CN(C)c1ccc(/C=N/Nc2cc(N3CCOCC3)nc(N3CCOCC3)n2)cc1`, the activation (% of control) was 104% (inactive).

Take `O=C(OCC#CCSc1nnc(-c2ccncc2)o1)c1sc2ccccc2c1Cl`: the activation (% of control) was 100% (inactive).

With `Nc1nc(-c2sc3nc4c(cc3c2N)CCCC4)nc(N2CCOCC2)n1`, the activation (% of control) was 153% (active).

On to `Cc1ccc2nc3n(c(=O)c2c1)CCC3`, for which the activation (% of control) was 106% (inactive).

With `Cc1nn(-c2ccccc2)c(NC(=O)c2cccs2)c(-c2ccc(Cl)cc2)c1=O`, the activation (% of control) was 107% (inactive). As to `C/C(=N/NC(=O)c1ccc(Br)o1)c1ccc(C)o1`, the activation (% of control) is 112% (inactive). The result for `O=C(NNC(=S)Nc1ccc(Br)cc1Cl)c1ccco1` reads 140% (active); that for `Cc1c(Cl)cccc1NC(=S)N(Cc1ccccc1)Cc1cccnc1`, 94.9% (inactive). As for `O=C(Nc1ccn(Cc2ccccc2F)n1)c1ccc(COc2ccc(Cl)cc2Cl)o1`, the activation (% of control) is 105% (inactive).

As for `COC(=O)c1sc(NC(=O)c2csc3c2CCCC3)nc1C`, the activation (% of control) is 149% (active). For the compound `c1ccc(CSc2nnc(-c3ccco3)n2Cc2ccccc2)cc1`, the activation (% of control) is 144% (active).

Take `Cc1cc(C)c2nc(NC(=O)c3ccc4c(c3)OCO4)sc2c1`: the activation (% of control) was 98.5% (inactive). For `Cc1ccsc1/C=C1\SC(N2CCOCC2)=NC1=O` the value was 127% (inactive). As to `C/[N+]([O-])=C\c1ccc([N+](=O)[O-])o1`, the activation (% of control) was 99.5% (inactive). The result for `Clc1ccc(Nc2nc(-c3cccs3)cs2)nc1` reads 196% (active); that for `Cc1ccc2nc(-c3ccc(NC(=O)c4cccnc4)cc3)oc2c1`, 93.8% (inactive); that for `CN(CCC1CCOCC1)Cc1cn[nH]c1-c1ccc(-c2ccccc2)cc1`, 115% (inactive). In the case of `COc1ccc2[nH]c(=O)c(-c3noc(-c4ccc(F)cc4)n3)cc2c1`, the activation (% of control) is 114% (inactive). Turning to `CC(=O)NS(=O)(=O)c1ccc(NC(=O)C2C3C=CC(C3)C2C(=O)O)cc1` (stereo not given), the activation (% of control) was 99.5% (inactive). As for `CC(=O)c1c(C)[nH]c(C(=O)OCC(=O)NCCC(C)C)c1C`, the activation (% of control) was 86.3% (inactive). `O=C(CN(CC1CCCO1)C(=O)CNS(=O)(=O)c1ccc(F)cc1)NCc1ccco1` (stereo not given): the activation (% of control) was 109% (inactive). For `O=C(Cn1c(-c2ccccn2)nc2ccccc21)NCCN1CCOCC1` the value was 101% (inactive); for `O=C(Nc1ccc(Oc2ccccc2)cc1)c1ccco1`, 132% (active). As to `COc1ccc(/C=N/NC(=O)c2cccc(C(F)(F)F)c2)cc1`, the activation (% of control) was 105% (inactive).

Regarding `C#CCSc1nnc(-c2sc3ccccc3c2Cl)o1`, the activation (% of control) was 140% (active). For the compound `COC(=O)c1ccc(-n2cnc3ccccc32)nc1`, the activation (% of control) is 129% (active). On to `Cc1cc(=O)[nH]c(N/N=C/c2c(C)nn(-c3ccccc3Cl)c2Cl)n1`, for which the activation (% of control) was 100% (inactive). The result for `Cc1nc2ccccn2c1C(=O)NN=C1CCN(C)CC1` reads 96.3% (inactive); that for `CN(Cc1nc2ccc(F)cc2[nH]1)Cc1nc(CC2CC2)no1`, 107% (inactive).

Regarding `COc1ccc(Nc2nc(-c3ccccc3)cs2)cc1`, the activation (% of control) is 142% (active). With `COc1ccc(-c2csc(NC(=O)CCCc3cccs3)n2)cc1`, the activation (% of control) was 91.3% (inactive).

Take `COc1cccc(CNC(=O)CCC2CCCN(C(=O)c3ccoc3C)C2)c1` (stereo not given): the activation (% of control) was 105% (inactive).

Take `Cc1nc2ccccc2cc1C(=O)N/N=C/c1ccc([N+](=O)[O-])cc1`: the activation (% of control) is 93.6% (inactive). For `CCS(=O)(=O)n1nc(-c2ccccc2)nc1SCc1ccccc1`, the activation (% of control) is 130% (active). As for `CCOC(=O)N1CCC(NC(=O)c2ccc3nc(N4CCOCC4)sc3c2)CC1`, the activation (% of control) was 102% (inactive).

Turning to `COc1ccc(-n2nnnc2-c2nc3ccccc3s2)cc1`, the activation (% of control) was 166% (active). For `Cc1nc(N2CCOCC2)nc2c1CCCC2`, the activation (% of control) was 98.4% (inactive). In the case of `COc1ccc(C(=O)Nc2nncs2)c(OC)c1`, the activation (% of control) was 131% (active). Take `COc1cccc(C(=O)Nc2cc3c(cc2Br)OCCCO3)c1`: the activation (% of control) was 141% (active). For `Cc1cccc2c1N(CCOc1ccccc1)C(=O)C2=O` the value was 99% (inactive).

Source of the values: PubChem BioAssay AID932 (The Scripps Research Institute Molecular Screening Center, 2007).
